Many of the other results were omitted from the sample, so hits are more common in it than they were.
KDM5B inhibitor – KDM5B demethylase inhibition. KDM5B demethylase, FDH-coupled NADH fluorescence (FDH is formaldehyde dehydrogenase). Potency, µM (highest dose often 57.7 µM), actives largely listed as inhibitors. 220,000 tested, 2.6% active; active = well fitted inhibition curve with a large enough effect; note: 0% is about no effect; nearly all actives have a fitted effect of over 70% in size
Target sequence (Q9UGL1 whole entry, looked up): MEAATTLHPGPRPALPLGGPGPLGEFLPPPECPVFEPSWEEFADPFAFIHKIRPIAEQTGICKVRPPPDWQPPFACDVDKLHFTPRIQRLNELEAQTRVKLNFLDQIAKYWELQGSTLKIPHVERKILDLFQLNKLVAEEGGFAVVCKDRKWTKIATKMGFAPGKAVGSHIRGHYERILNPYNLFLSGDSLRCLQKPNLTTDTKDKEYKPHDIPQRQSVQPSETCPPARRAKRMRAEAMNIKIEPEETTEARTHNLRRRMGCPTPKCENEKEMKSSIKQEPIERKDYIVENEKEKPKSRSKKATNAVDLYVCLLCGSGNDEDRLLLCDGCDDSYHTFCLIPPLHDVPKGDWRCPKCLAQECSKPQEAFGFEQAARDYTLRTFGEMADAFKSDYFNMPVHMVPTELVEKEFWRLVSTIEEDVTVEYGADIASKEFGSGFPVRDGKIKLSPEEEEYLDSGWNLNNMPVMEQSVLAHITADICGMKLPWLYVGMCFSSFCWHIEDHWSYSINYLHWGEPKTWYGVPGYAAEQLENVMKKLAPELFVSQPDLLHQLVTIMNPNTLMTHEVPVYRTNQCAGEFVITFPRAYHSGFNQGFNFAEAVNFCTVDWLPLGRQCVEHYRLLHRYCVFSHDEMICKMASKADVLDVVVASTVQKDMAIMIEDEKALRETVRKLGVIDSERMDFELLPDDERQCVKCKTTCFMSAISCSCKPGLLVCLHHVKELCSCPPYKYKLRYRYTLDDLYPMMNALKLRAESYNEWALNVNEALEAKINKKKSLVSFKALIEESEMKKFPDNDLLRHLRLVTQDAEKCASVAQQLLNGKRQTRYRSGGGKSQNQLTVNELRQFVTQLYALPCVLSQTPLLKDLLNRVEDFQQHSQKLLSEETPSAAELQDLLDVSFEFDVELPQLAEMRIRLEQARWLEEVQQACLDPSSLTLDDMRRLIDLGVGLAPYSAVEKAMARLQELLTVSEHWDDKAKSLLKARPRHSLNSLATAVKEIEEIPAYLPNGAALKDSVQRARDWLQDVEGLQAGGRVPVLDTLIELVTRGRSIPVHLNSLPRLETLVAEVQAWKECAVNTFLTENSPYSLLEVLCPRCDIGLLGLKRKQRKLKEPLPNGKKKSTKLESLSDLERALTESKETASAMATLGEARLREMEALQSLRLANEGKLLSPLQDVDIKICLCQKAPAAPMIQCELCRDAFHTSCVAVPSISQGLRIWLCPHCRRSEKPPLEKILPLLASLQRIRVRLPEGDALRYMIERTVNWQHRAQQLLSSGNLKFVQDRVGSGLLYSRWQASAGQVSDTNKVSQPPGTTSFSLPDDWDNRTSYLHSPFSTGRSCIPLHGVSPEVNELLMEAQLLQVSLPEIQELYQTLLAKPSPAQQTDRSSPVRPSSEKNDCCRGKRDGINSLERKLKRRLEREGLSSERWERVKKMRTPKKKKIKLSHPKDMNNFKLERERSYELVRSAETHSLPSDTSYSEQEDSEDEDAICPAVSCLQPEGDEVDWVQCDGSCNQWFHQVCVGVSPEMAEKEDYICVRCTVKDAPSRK
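KDM5BΔAP (200 nM final) in 50 mM HEPES pH 7.5, 0.01% Tween-20 was preincubated 10 min at RT with compound over a concentration range. Substrate mix (H3K4me3 12.5 µM, α-KG 25 µM, Fe²⁺, ascorbate, NAD⁺, FDH) was added, and NADH fluorescence change over 30 min gave dose-response curves.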
An asterisk follows results filed as active; i = inactive. Potency is the fitted concentration of half-maximal effect.

SMILES | KDM5B inhibitor
CN1CCN(C(=O)Cc2c[nH]c3ncc(-c4cccc(O)c4)cc23)CC1 | i
COc1cc2c(cc1OCC1CC1)NC(=O)C21CCN(C(=O)c2ccccc2)CC1 | i
CCOc1ccccc1NC(=O)c1cn(C)c2ccccc12 | i
COc1ccccc1NC(=O)N1C[C@@H]2C[C@H](C1)c1c(-c3cccs3)ccc(=O)n1C2 | i
Cn1nc(-c2ccc(F)cc2)cc1[C@H]1CN2CC[C@H]1C[C@@H]2CNC(=O)N1CCOCC1 | i
COc1ccccc1-c1cc([C@H]2CN3CC[C@H]2C[C@@H]3CNC(=O)C2CCCCC2)n(C)n1 | i
NC(=O)C1=NO[C@@H]2CN(CC3CCCCC3)C[C@H]12 | i
FC(F)(F)CN1C2CCC1CN(c1nnc(Cl)c3ccccc13)C2 | i
CCC(CN)c1ccccc1 (stereo not drawn) | i
Cc1nc(-c2ccc(N(C)C)cc2)cc([C@H]2CN3CC[C@H]2C[C@@H]3CNC(=O)C(C)(C)C)n1 | 31.6µM*
O=C(c1ccc(F)cc1)N1C[C@@H]2C[C@H](C1)c1ccc(-c3cncnc3)c(=O)n1C2 | 39.8µM*
Clc1ccc(-n2nnnc2C2(NC3CCCCC3)CCCCC2)cc1 | i
O=C(CCc1ccccc1)N1[C@H]2CC[C@@H]1c1cnc(-c3ccc(F)cc3)nc1C2 | i
O=C1CO[C@H]2CN(Cc3ccco3)C[C@H]2N1Cc1ccccn1 | i
CC(C)N1CC2CCC(C1)N2Cc1cccs1 | i
O=c1oc2ccccc2c(O)c1C(c1ccccc1)c1c(O)c2ccccc2oc1=O | i
COCCC(=O)Nc1ccc2n(c1=O)C[C@H]1C[C@@H]2CN(CCCc2ccccc2)C1 | 31.6µM*
CC(C)NC(=O)N1C[C@@H]2C[C@H](C1)c1c(-c3ccccc3F)ccc(=O)n1C2 | i
Cc1nc(-c2ccc(N(C)C)cc2)cc([C@H]2CN3CC[C@H]2C[C@@H]3CNC(=O)N2CCOCC2)n1 | 28.2µM*
CC(=O)N1C[C@@H]2C[C@H](C1)c1ccc(NC(=O)c3ccc(F)cc3)c(=O)n1C2 | i
CCN1C(=O)C(O)(C(F)(F)F)c2cc(C(O)(C(=O)OC)C(F)(F)F)ccc21 (stereo not drawn) | i
N#Cc1cccc(NC(=O)N2C[C@@H]3C[C@H](C2)c2c(-c4ccccc4)ccc(=O)n2C3)c1 | i
CC1=NOC2(CCN(Cc3ccccc3)C2)C1 (stereo not drawn) | i
Cc1nc(-c2ccc(N(C)C)cc2)cc([C@H]2CN3CC[C@H]2C[C@@H]3CNC(=O)c2ccccc2)n1 | 25.1µM*
COc1cc2c(cc1CCc1ccccc1)N(C(=O)c1ccn(C)n1)CC21CCN(C(C)=O)CC1 | i
SMILES | KDM5B inhibitor
O=c1ccc(-c2ccc(Cl)cc2)c2n1C[C@H]1C[C@@H]2CN(S(=O)(=O)c2ccccc2)C1 | i
COc1cc2c(cc1OCc1ccccc1)N(C(=O)C1CCC(C)CC1)CC21CCN(C)CC1 (stereo not drawn) | i
CN1C(=O)CO[C@H]2CN(Cc3ccccn3)C[C@H]21 | 39.8µM*
COc1ccc(-c2cc([C@H]3CN4CC[C@H]3C[C@@H]4CNC(=O)NC3CCCCC3)n(C)n2)cc1 | i
O=C(c1ccccc1)N1C[C@@H]2C[C@H](C1)c1ccc(-c3cncnc3)c(=O)n1C2 | 39.8µM*
C#C[C@H]1CN2CC[C@H]1C[C@@H]2CNC(=O)Nc1cc(OC)cc(OC)c1 | i
Cc1cc(C(F)(F)F)nn1CC(=O)N1[C@H]2CC[C@@H]1c1cnc(-c3ccc(F)cc3)nc1C2 | i
COc1ccccc1-c1cc([C@H]2CN3CC[C@H]2C[C@@H]3CNC(=O)N2CCOCC2)n(C)n1 | i
CN1CCC(C(=O)N2C3CCC2CN(Cc2cccnc2)C3)CC1 | i
O=C(COC(=O)CCc1nc2ccccc2s1)Nc1ccc(Cl)cc1C(=O)c1ccccc1 | i
CC(=O)Nc1ccc(-c2ccc(=O)n3c2[C@@H]2C[C@@H](CN(C(=O)CN(C)C)C2)C3)cc1 | i
COc1ccc(-c2cc([C@H]3CN4CC[C@H]3C[C@@H]4CNC(=O)c3ccc(C(C)(C)C)cc3)n(C)n2)cc1OC | i
COCCNC(=O)NC(=O)CCl | i
COc1ccc(C(=O)N2[C@H]3CC[C@@H]2c2cnc(C)nc2C3)cc1OC | i
COc1cc2c(cc1Oc1ccccc1)NC(=O)C21CCN(Cc2nccn2C)CC1 | i
O=C(Nc1ccc2n(c1=O)C[C@H]1C[C@@H]2CN(Cc2ccc(F)cc2)C1)c1cccs1 | 31.6µM*
O=C(c1cnccn1)N1C[C@@H]2C[C@H](C1)c1c(-c3ccccc3)ccc(=O)n1C2 | i
Cc1ccc2c(n1)N(C)[C@H](CO)CCN(CCC(C)C)C2 | 31.6µM*
O=c1c(-c2cccs2)ccc2n1C[C@H]1C[C@@H]2CN(Cc2cc3ccccc3o2)C1 | 31.6µM*
COc1ccc(Oc2c(C)oc3cc(OCC(=O)N4CCN(C)CC4)ccc3c2=O)cc1 | i
COc1ccc(S(=O)(=O)NC[C@H]2C[C@@H]3CCN2C[C@@H]3CN2CCC(Cc3ccccc3)CC2)cc1 | i
O=C1CO[C@H]2CN(Cc3ccccn3)C[C@H]2N1c1ccccc1 | i
Cc1nc(-c2ccc(C(F)(F)F)cc2)cc([C@H]2CN3CC[C@H]2C[C@@H]3CNS(C)(=O)=O)n1 | i
CCS(=O)(=O)N1CC(COC)C2(CCNCC2)C1 (stereo not drawn) | i
CN1c2cccnc2CN(C2COC2)CC[C@H]1CO | i
SMILES | KDM5B inhibitor
Cc1noc(C)c1C(=O)N1C2CCC1CN(C(C)C)C2 | i
O=C1CO[C@H]2CN(Cc3ncc[nH]3)C[C@H]2N1Cc1cccnc1 | 25.1µM*
CC1OC(OC2CCC3(C=O)[C@H]4CCC5(C)C(C6=CC(=O)OC6)CCC5(O)[C@@H]4CCC3(O)C2)CC2OC(C)(C)OC12 (stereo partly drawn) | i
CC(=O)c1ccc(NC(=O)NC[C@H]2C[C@@H]3CCN2C[C@@H]3CN2CCN(C)CC2)cc1 | i
CCCc1cc(C(=O)N2C[C@@H](c3ccc(F)cc3)[C@@H]3[C@H]2C2CCN3CC2)n[nH]1 | i
COc1cc(CNC2CN3CCC2CC3)cc(Cl)c1OCc1ccccc1 (stereo not drawn) | i
COc1cc2c(cc1OCc1ccncc1)NC(=O)C21CCN(C(=O)c2cccnc2)CC1 | i
Cn1cc(C(=O)NC2CCCCCCC2)c2ccccc21 | i
Cc1ccccc1-c1ccc2n(c1=O)C[C@H]1C[C@@H]2CN(C(=O)NC2CCCCC2)C1 | 35.5µM*
C=CCN1CCN(C(=O)Cc2ccc(F)cc2)CC1 | i
O=C1CO[C@H]2CN(Cc3ccco3)C[C@H]2N1Cc1cccnc1 | i
COc1ccc(C(=O)NC[C@H]2C[C@@H]3CCN2C[C@@H]3c2cc(-c3ccc(N(C)C)cc3)nc(C)n2)cc1 | 28.2µM*
COc1ccc([C@@H]2CN(c3nccc(C)n3)[C@@H]3C4CCN(CC4)[C@@H]32)cc1 | 14.1µM*
CC[C@H]1CN2CC[C@H]1C[C@@H]2CN(Cc1cccs1)Cc1cccs1 | i
Cn1nc2n(c1=O)CCC(NC(=O)c1nn(C)c3ccccc13)CC2 (stereo not drawn) | 17.8µM*
COc1ccc2c(c1)C1(CCN(C(=O)C(C)(C)C)C1)C(=O)N2C (stereo not drawn) | i
CC(=O)Nc1ccc(-c2ccc(=O)n3c2[C@@H]2C[C@@H](CN(C(=O)C4CCCCC4)C2)C3)cc1 | i
COc1cc2c(cc1OCC1CC1)NC(=O)C21CCN(c2nccc(C(F)(F)F)n2)CC1 | 22.4µM*
COc1cc2c(cc1Oc1ccccc1)NC(=O)C21CCN(Cc2ccccn2)CC1 | i
COc1ccc(-c2cc([C@H]3CN4CC[C@H]3C[C@@H]4CNC(=O)c3cccs3)nc(C)n2)cc1OC | 28.2µM*
COc1ccc(C(=O)NC[C@H]2C[C@@H]3CCN2C[C@@H]3c2cc(-c3ccc(F)cc3)nn2C)cc1 | i

Assay outcomes: PubChem, National Center for Advancing Translational Sciences (NCATS)
